Each structure is given as a SMILES string.

Platelet-derived growth factor receptor alpha (Homo sapiens), sequence (P16234 whole entry): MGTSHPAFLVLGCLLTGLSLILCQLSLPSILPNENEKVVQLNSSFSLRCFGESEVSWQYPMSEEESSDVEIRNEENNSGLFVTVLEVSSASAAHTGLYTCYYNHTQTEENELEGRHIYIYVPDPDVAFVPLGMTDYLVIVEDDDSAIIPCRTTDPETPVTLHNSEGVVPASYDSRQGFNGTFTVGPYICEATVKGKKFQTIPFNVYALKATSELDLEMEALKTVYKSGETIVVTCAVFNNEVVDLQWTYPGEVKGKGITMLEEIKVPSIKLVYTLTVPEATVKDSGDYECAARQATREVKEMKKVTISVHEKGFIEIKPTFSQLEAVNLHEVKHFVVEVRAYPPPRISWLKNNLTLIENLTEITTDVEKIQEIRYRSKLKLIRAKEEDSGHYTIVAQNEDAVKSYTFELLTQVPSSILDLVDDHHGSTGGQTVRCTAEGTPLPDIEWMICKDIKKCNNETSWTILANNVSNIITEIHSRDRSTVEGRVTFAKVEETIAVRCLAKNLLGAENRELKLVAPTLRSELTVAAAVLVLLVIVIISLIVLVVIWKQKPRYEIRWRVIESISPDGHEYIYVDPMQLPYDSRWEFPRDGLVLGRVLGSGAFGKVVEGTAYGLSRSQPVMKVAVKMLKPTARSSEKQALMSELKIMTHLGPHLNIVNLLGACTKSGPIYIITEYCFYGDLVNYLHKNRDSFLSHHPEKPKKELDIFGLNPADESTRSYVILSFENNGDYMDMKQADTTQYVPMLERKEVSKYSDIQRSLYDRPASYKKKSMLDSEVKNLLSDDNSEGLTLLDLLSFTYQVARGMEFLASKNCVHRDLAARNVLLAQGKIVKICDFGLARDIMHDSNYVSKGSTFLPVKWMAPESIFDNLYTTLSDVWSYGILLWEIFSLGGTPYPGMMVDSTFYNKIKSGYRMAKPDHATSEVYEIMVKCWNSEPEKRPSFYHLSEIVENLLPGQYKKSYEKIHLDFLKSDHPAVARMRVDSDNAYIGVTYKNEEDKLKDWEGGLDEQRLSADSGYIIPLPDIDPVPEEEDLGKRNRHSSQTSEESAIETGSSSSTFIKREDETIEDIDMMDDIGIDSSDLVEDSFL

For the first test, the target named is T1, Muscle, skeletal receptor tyrosine-protein kinase (Homo sapiens) (UniProt O15146).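 Also: reported value is the mean percent inhibition of MuSK kinase.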
T1 sequence (whole entry): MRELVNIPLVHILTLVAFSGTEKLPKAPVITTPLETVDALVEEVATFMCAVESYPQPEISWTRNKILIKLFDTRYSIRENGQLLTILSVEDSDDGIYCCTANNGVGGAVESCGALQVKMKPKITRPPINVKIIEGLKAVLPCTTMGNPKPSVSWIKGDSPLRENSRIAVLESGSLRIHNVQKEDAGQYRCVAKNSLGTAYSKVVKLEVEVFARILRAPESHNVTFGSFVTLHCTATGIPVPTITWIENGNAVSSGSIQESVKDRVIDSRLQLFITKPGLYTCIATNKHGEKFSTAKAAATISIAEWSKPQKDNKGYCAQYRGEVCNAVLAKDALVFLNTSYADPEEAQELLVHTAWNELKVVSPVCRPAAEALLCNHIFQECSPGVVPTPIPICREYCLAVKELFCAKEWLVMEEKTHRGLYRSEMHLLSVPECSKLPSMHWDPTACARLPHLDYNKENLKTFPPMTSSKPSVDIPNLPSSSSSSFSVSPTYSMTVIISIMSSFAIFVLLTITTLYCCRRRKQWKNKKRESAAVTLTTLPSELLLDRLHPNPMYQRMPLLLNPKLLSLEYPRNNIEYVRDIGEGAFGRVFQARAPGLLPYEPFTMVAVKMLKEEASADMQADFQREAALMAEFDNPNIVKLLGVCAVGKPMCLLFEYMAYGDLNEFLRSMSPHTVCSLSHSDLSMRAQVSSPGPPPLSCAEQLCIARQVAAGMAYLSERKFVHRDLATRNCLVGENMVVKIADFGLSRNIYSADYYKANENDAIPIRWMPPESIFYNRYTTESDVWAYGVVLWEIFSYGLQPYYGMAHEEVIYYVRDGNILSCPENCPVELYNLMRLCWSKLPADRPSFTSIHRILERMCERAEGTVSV
The note with it: at 1 µM.
With `O=C1NC(=O)C(c2cccc(Cl)c2)=C1Nc1ccc(Cl)c(C(=O)O)c1`, the inhibition was 3.32%.
The same measure, in the same setting: next, `CCc1cccc(CC)c1/C=C/c1cncc(C(=O)NC)c1`: 0.76%; `C/C(Nc1ccc(S(N)(=O)=O)cc1)=C1/C(=O)Nc2ccccc21`: 30.9%; `Cc1ccc(C(=O)NC2CCC2)cc1-c1ccc(C(=O)NCC2CC2)cc1`: 3.12%.
Take `O=C(Nc1n[nH]c2cc(-c3ccccc3)ccc12)C1CC1`: the inhibition stood at 4.91%.
The same measure, in the same setting: the same measure for `NS(=O)(=O)c1ccc(N/N=C2\C(=O)Nc3ccc(-c4cnco4)cc32)cc1`: 18.5%; for `COc1cc(C)c(N(C)C(=O)CN(C)C)cc1Nc1nc(Nc2cccc(F)c2C(N)=O)c2cc[nH]c2n1`: 3.08%; for `CN1CCN(CCCNc2nc3ccc(Oc4ccc(NC(=O)Nc5cc(C(F)(F)F)ccc5F)cc4)cc3[nH]2)CC1`: 59.2%.
On the same count and under the same terms, next, `Fc1ccc(-c2ncn(C3CCNCC3)c2-c2ccnc(Oc3ccc(F)c(F)c3)n2)cc1`: 4.68%; `Cc1ccc(C(=O)NC(C)C)cc1-c1ccc(C(=O)NCC2CC2)cc1`: -2.53%; `N#Cc1ccc(Oc2nccc(-c3c(-c4ccc(F)cc4)ncn3C3CCNCC3)n2)cc1`: 0.9%.
In the case of `NC(=O)Cc1ccccc1Oc1nccc(-c2c(-c3ccc(F)cc3)ncn2C2CCNCC2)n1`, the inhibition was found to be 1.69%.
Still for that read-out and setting: the same measure for `c1ccc(Oc2ccc(Nc3ncc(-c4ccccc4)o3)cc2)cc1`: 2.81%; for `Fc1ccc(-c2ncn(C3CCNCC3)c2-c2ccnc(Oc3ccc4c(c3)OCO4)n2)cc1`: 4.22%.
Same read-out and setting: the same measure for `COc1ccc(C2=C(N3CCc4ccccc43)C(=O)NC2=O)cc1`: 6.74%; for `C#Cc1cccc(Nc2ncnc3ccc(OCCCCNCCS(C)(=O)=O)cc23)c1`: 2.93%.
On the same count and under the same terms, the same measure for `c1ccc(-c2n[nH]cc2-c2ccnc(-c3ccc(OCCN4CCOCC4)cc3)c2)nc1`: 9.04%; for `Cc1ccc(NC(=O)c2ccoc2)cc1-c1ccc(C(=O)NCC2CC2)cc1`: 1.19%.
Take `CCS(=O)(=O)c1ccc(OC)c(Nc2ncc(-c3cccc(-c4ccccc4F)c3)o2)c1`: the inhibition was found to be 5.48%.
As for `Clc1ccc(CNc2nccc(-c3cnn4ncccc34)n2)cc1`, the inhibition is 3.54%.
On the same count and under the same terms, next, `COc1ccc2cc(-c3c(-c4ccncc4)nc(-c4ccc(S(C)(=O)=O)cc4C)n3C)ccc2c1`: 6.38%.
On to `CNC(=O)c1cncc(/C=C/c2c(C)cccc2C)c1`, for which the inhibition was 5.15%.
Still for that read-out and setting: the same measure for `CS(=O)(=O)CCNCc1cc(-c2cc3c(Nc4ccc(OCc5cccc(F)c5)c(Cl)c4)ncnc3s2)cs1`: 8.6%; for `CCS(=O)(=O)c1ccc(OC)c(Nc2ncc(-c3ccccc3Cl)o2)c1`: 8.58%.
Still for that read-out and setting: the same measure for `Fc1ccc(-c2ncn(CCCN3CCOCC3)c2-c2ccncc2)cc1`: 1.32%.
Same read-out and setting: next, `COc1cccc(/C=N/Nc2ncnc3c2cnn3-c2cccc(OC)c2)c1`: 3.43%; `CN(C)CCOc1ccc(-c2cc(-c3ccc4c(c3)CCC4=NO)c(-c3ccncc3)o2)cc1`: -1%.
Consider `NS(=O)(=O)c1ccc(Nc2cc(-c3ccc(O)c(F)c3)n[nH]2)cc1`, for which the inhibition worked out at 41%.
Same read-out and setting: the same measure for `NC(=O)c1cc(-c2ccc(F)cc2)cc(-c2ccncc2)c1N`: 1.32%; for `COc1cc2ncn(-c3cc(OCCc4ccccc4)c(C(N)=O)s3)c2cc1OC`: 3.75%.
The same measure, in the same setting: the same measure for `O=C(Nc1n[nH]c2cc(-c3cc(F)ccc3F)ccc12)C1CC1`: 10.1%; for `COc1ccc2ncn(-c3cc(O[C@H](C)c4ccccc4Cl)c(C(N)=O)s3)c2c1`: 15%.
On the same count and under the same terms, next, `CN(C)CCCNc1nccc(-c2c(-c3ccc(F)cc3)nn3cc(C(F)(F)F)ccc23)n1`: 12.5%; `O=C(Nc1n[nH]c2nc(-c3ccco3)ccc12)C1CC1`: 7.97%.

The next test concerns the target Platelet-derived growth factor receptor alpha (Homo sapiens) (UniProt P16234). The note with it: at 0.1 µM.
For the compound `O=C1NC(=O)C(c2cccc(Cl)c2)=C1Nc1ccc(Cl)c(C(=O)O)c1`, the inhibition stood at 5.36%.
On the same count and under the same terms, the same measure for `CCc1cccc(CC)c1/C=C/c1cncc(C(=O)NC)c1`: 9.56%.
Same read-out and setting: next, `C/C(Nc1ccc(S(N)(=O)=O)cc1)=C1/C(=O)Nc2ccccc21`: 13.8%; `Cc1ccc(C(=O)NC2CCC2)cc1-c1ccc(C(=O)NCC2CC2)cc1`: 1.47%.
Still for that read-out and setting: the same measure for `O=C(Nc1n[nH]c2cc(-c3ccccc3)ccc12)C1CC1`: 8.78%; for `NS(=O)(=O)c1ccc(N/N=C2\C(=O)Nc3ccc(-c4cnco4)cc32)cc1`: 13.9%; for `COc1cc(C)c(N(C)C(=O)CN(C)C)cc1Nc1nc(Nc2cccc(F)c2C(N)=O)c2cc[nH]c2n1`: 4.02%.
For the compound `CN1CCN(CCCNc2nc3ccc(Oc4ccc(NC(=O)Nc5cc(C(F)(F)F)ccc5F)cc4)cc3[nH]2)CC1`, the inhibition came out at 32.6%.
Same read-out and setting: the same measure for `Fc1ccc(-c2ncn(C3CCNCC3)c2-c2ccnc(Oc3ccc(F)c(F)c3)n2)cc1`: 11%.
Same read-out and setting: the same measure for `Cc1ccc(C(=O)NC(C)C)cc1-c1ccc(C(=O)NCC2CC2)cc1`: 0.96%; for `N#Cc1ccc(Oc2nccc(-c3c(-c4ccc(F)cc4)ncn3C3CCNCC3)n2)cc1`: 4.83%; for `NC(=O)Cc1ccccc1Oc1nccc(-c2c(-c3ccc(F)cc3)ncn2C2CCNCC2)n1`: 3.58%.
The same measure, in the same setting: next, `c1ccc(Oc2ccc(Nc3ncc(-c4ccccc4)o3)cc2)cc1`: 7.17%.
In the case of `Fc1ccc(-c2ncn(C3CCNCC3)c2-c2ccnc(Oc3ccc4c(c3)OCO4)n2)cc1`, the inhibition came out at 11.8%.
On to `COc1ccc(C2=C(N3CCc4ccccc43)C(=O)NC2=O)cc1`, for which the inhibition was 4.56%.
Same read-out and setting: the same measure for `C#Cc1cccc(Nc2ncnc3ccc(OCCCCNCCS(C)(=O)=O)cc23)c1`: 16.4%; for `c1ccc(-c2n[nH]cc2-c2ccnc(-c3ccc(OCCN4CCOCC4)cc3)c2)nc1`: 20.1%; for `Cc1ccc(NC(=O)c2ccoc2)cc1-c1ccc(C(=O)NCC2CC2)cc1`: 3.05%.
On the same count and under the same terms, next, `CCS(=O)(=O)c1ccc(OC)c(Nc2ncc(-c3cccc(-c4ccccc4F)c3)o2)c1`: 10.8%; `Clc1ccc(CNc2nccc(-c3cnn4ncccc34)n2)cc1`: 4.87%.
Still for that read-out and setting: next, `COc1ccc2cc(-c3c(-c4ccncc4)nc(-c4ccc(S(C)(=O)=O)cc4C)n3C)ccc2c1`: 7.63%; `CNC(=O)c1cncc(/C=C/c2c(C)cccc2C)c1`: 8.57%; `CS(=O)(=O)CCNCc1cc(-c2cc3c(Nc4ccc(OCc5cccc(F)c5)c(Cl)c4)ncnc3s2)cs1`: 9.29%.
Turning to `CCS(=O)(=O)c1ccc(OC)c(Nc2ncc(-c3ccccc3Cl)o2)c1`, the inhibition amounted to 5.6%.
With `Fc1ccc(-c2ncn(CCCN3CCOCC3)c2-c2ccncc2)cc1`, the inhibition was 6.11%.
On the same count and under the same terms, next, `COc1cccc(/C=N/Nc2ncnc3c2cnn3-c2cccc(OC)c2)c1`: 2.69%.
For `CN(C)CCOc1ccc(-c2cc(-c3ccc4c(c3)CCC4=NO)c(-c3ccncc3)o2)cc1`, the inhibition stood at 3.05%.
The same measure, in the same setting: next, `NS(=O)(=O)c1ccc(Nc2cc(-c3ccc(O)c(F)c3)n[nH]2)cc1`: 17%.
Same read-out and setting: the same measure for `NC(=O)c1cc(-c2ccc(F)cc2)cc(-c2ccncc2)c1N`: 3.04%.
Still for that read-out and setting: the same measure for `COc1cc2ncn(-c3cc(OCCc4ccccc4)c(C(N)=O)s3)c2cc1OC`: 10.5%; for `O=C(Nc1n[nH]c2cc(-c3cc(F)ccc3F)ccc12)C1CC1`: 7.53%.
Turning to `COc1ccc2ncn(-c3cc(O[C@H](C)c4ccccc4Cl)c(C(N)=O)s3)c2c1`, the inhibition worked out at 10.4%.
Same read-out and setting: next, `CN(C)CCCNc1nccc(-c2c(-c3ccc(F)cc3)nn3cc(C(F)(F)F)ccc23)n1`: 12.9%; `O=C(Nc1n[nH]c2nc(-c3ccco3)ccc12)C1CC1`: 6.36%.
